Assay [1] deals with Calcium/calmodulin-dependent protein kinase type II subunit alpha (Homo sapiens) (UniProt Q9UQM7). The note with it: at 1 µM.
The target in assay [2] is Calcium/calmodulin-dependent protein kinase type II subunit delta (Homo sapiens) (UniProt Q13557). The following applies: at 0.1 µM.
Assay [3] shares this target. The following applies: at 1 µM.
Assay [4] concerns the target T1, Calcium/calmodulin-dependent protein kinase type IV (Homo sapiens) (UniProt Q16566).
T1 sequence (whole entry): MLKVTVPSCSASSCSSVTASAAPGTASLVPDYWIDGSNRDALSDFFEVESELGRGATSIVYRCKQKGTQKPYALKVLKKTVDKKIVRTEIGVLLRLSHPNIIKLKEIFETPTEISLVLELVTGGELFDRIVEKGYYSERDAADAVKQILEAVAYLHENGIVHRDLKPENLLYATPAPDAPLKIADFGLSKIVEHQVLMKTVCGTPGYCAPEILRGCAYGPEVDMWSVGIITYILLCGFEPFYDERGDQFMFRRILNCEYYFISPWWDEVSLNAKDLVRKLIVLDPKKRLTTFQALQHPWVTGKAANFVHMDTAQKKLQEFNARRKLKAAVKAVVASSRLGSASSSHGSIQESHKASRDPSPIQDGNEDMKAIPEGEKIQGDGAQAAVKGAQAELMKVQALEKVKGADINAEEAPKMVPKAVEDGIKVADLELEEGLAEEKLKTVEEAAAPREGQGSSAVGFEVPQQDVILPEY
The following applies: at 0.1 µM.

In assay [5] the target is T1, Calcium/calmodulin-dependent protein kinase type IV (Homo sapiens). The note with it: at 1 µM.
In assay [6] the target is T2, Serine/threonine-protein kinase Chk1 (Homo sapiens) (UniProt O14757).
T2 sequence (whole entry): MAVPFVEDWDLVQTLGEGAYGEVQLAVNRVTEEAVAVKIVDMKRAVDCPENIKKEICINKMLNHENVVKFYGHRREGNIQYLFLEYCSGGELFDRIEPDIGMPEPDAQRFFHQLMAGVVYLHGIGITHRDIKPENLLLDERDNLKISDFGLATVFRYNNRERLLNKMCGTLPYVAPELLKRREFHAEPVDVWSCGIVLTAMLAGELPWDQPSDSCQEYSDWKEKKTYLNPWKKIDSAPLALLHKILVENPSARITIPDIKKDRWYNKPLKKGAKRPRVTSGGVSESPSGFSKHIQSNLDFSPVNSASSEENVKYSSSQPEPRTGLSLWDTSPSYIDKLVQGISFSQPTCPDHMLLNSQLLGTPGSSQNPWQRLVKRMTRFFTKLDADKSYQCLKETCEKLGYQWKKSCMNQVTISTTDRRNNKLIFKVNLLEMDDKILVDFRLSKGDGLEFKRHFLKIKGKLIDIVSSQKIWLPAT
The following applies: at 0.1 µM.

Assay [7] addresses T2, Serine/threonine-protein kinase Chk1 (Homo sapiens). The note with it: at 1 µM.
Assay [8] addresses Serine/threonine-protein kinase Chk2 (Homo sapiens) (UniProt O96017). The note with it: at 0.1 µM.
Assay [9] shares this target. The following applies: at 1 µM.
For assay [10], the target named is Death-associated protein kinase 1 (Homo sapiens) (UniProt P53355). The note with it: at 0.1 µM.
For assay [11] the target is unchanged. The following applies: at 1 µM.
Assay [12] addresses T3, Serine/threonine-protein kinase DCLK2 (Homo sapiens) (UniProt Q8N568).
T3 sequence (whole entry): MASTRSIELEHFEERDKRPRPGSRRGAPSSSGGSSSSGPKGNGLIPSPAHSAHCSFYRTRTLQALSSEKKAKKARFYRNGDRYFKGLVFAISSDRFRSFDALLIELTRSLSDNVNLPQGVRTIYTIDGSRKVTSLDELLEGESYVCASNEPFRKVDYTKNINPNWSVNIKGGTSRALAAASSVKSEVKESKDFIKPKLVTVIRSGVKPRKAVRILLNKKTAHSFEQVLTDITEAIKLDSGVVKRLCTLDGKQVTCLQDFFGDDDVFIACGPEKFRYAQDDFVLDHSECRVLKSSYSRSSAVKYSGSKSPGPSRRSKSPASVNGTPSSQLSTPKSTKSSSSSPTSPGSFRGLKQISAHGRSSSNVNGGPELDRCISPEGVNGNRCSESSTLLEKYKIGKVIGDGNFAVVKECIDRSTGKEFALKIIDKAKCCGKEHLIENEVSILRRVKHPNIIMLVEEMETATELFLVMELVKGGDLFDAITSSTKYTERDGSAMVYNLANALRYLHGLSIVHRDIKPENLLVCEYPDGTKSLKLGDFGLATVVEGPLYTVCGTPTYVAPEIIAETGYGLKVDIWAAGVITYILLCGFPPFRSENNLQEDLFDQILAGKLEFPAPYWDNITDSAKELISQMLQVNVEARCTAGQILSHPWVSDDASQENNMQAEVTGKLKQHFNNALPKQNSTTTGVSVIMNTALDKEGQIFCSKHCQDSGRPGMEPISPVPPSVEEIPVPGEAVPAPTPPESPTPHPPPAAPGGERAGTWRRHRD
The note with it: at 0.1 µM.

The target in assay [13] is T3, Serine/threonine-protein kinase DCLK2 (Homo sapiens). The following applies: at 1 µM.
For assay [14], the target named is MAP kinase-activated protein kinase 2 (Homo sapiens) (UniProt P49137). The following applies: at 0.1 µM.
For assay [15] the target is unchanged. The following applies: at 1 µM.
Assay [16] has as its target MAP kinase-activated protein kinase 3 (Homo sapiens) (UniProt Q16644). The following applies: at 0.1 µM.
The target is the same in assay [17]. The note with it: at 1 µM.
Assay [18] has as its target Serine/threonine-protein kinase MARK1 (Homo sapiens) (UniProt Q9P0L2). The note with it: at 0.1 µM.
For assay [19] the target is unchanged. The following applies: at 1 µM.
Assay [20] concerns the target MAP/microtubule affinity-regulating kinase 3 (Homo sapiens) (UniProt P27448). The note with it: at 0.1 µM.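 Also: mean percent inhibition of MARK3 kinase activity, measured within the GSK PKIS screening panel.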

Sequence of Calcium/calmodulin-dependent protein kinase type II subunit delta (Homo sapiens) (Q13557 whole entry): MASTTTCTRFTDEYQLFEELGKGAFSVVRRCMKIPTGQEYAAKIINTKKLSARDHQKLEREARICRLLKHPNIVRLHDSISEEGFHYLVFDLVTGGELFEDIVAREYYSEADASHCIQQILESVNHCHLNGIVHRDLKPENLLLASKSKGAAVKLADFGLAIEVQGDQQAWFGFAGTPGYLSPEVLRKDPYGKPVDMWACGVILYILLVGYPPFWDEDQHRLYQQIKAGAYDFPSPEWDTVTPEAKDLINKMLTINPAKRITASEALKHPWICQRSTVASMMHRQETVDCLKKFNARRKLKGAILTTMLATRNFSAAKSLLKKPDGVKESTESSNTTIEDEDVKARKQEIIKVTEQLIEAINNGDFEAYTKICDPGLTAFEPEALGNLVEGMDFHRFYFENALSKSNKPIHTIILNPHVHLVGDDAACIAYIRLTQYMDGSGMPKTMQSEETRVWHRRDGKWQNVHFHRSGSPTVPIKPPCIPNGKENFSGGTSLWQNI
Sequence of Serine/threonine-protein kinase MARK1 (Homo sapiens) (Q9P0L2 whole entry, looked up): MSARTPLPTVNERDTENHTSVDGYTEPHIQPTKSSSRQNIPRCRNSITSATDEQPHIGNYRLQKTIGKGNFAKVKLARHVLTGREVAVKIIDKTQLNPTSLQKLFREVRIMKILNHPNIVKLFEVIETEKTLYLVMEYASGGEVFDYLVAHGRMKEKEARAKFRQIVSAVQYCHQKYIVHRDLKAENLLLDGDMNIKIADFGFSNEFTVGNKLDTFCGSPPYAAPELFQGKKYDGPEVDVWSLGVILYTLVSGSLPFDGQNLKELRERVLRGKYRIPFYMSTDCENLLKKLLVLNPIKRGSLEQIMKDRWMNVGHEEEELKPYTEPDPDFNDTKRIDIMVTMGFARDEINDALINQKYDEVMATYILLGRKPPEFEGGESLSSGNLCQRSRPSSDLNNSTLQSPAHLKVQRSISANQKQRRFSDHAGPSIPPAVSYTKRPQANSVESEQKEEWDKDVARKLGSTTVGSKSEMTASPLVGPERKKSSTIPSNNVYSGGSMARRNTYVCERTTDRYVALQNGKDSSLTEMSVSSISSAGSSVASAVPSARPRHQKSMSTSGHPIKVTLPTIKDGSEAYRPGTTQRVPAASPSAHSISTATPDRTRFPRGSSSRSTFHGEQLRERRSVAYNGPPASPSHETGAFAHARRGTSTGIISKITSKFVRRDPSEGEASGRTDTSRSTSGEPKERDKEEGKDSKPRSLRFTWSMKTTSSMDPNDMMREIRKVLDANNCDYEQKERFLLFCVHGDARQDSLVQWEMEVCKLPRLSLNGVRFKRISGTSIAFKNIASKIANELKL
Sequence of Serine/threonine-protein kinase Chk2 (Homo sapiens) (O96017 whole entry): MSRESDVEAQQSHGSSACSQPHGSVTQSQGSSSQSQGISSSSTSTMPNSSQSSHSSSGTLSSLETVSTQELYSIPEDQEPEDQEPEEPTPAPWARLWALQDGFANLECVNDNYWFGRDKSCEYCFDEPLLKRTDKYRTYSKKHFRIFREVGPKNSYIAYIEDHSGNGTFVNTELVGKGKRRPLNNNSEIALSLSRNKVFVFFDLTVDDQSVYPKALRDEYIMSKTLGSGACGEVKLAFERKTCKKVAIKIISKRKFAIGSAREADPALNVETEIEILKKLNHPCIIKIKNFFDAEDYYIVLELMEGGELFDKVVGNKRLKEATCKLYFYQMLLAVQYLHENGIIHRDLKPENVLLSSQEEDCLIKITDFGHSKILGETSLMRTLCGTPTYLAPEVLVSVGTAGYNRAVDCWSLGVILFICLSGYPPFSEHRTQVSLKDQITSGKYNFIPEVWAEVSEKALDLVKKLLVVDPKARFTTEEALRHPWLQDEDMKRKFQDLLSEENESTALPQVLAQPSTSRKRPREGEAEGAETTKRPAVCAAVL
Sequence of MAP kinase-activated protein kinase 2 (Homo sapiens) (P49137 whole entry, looked up): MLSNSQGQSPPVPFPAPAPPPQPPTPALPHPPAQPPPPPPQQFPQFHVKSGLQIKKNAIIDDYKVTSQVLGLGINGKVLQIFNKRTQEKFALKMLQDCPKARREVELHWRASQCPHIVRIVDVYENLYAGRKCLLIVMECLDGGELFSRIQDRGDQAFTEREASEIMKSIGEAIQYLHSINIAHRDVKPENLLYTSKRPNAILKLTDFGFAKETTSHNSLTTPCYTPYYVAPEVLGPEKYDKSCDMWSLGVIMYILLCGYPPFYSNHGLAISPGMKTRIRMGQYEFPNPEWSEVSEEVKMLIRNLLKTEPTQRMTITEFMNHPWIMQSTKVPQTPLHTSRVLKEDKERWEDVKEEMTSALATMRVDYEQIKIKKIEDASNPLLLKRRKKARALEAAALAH
Sequence of MAP kinase-activated protein kinase 3 (Homo sapiens) (Q16644 whole entry, looked up): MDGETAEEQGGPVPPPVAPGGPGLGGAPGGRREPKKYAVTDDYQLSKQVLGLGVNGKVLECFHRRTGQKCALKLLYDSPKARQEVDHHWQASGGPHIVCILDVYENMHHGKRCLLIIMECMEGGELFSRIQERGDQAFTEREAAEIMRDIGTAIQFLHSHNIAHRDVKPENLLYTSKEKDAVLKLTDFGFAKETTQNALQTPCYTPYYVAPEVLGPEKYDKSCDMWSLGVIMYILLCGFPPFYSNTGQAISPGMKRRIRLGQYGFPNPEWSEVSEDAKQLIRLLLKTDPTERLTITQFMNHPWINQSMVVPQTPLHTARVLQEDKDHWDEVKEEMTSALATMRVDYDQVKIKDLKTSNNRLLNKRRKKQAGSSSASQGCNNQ
Sequence of Calcium/calmodulin-dependent protein kinase type II subunit alpha (Homo sapiens) (Q9UQM7 whole entry): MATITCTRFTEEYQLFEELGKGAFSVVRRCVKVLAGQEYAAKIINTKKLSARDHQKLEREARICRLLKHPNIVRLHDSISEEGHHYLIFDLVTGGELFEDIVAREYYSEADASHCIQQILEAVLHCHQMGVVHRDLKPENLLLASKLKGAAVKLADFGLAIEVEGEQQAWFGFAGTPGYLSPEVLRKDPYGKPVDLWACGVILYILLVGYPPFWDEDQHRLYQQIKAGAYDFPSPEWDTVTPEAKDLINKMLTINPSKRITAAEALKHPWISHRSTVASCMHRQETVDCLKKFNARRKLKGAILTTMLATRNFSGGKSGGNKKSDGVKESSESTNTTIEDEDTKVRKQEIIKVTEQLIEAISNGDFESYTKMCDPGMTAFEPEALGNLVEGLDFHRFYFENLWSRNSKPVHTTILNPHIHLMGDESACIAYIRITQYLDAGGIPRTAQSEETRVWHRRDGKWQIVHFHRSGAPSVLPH
Sequence of MAP/microtubule affinity-regulating kinase 3 (Homo sapiens) (P27448 whole entry, looked up): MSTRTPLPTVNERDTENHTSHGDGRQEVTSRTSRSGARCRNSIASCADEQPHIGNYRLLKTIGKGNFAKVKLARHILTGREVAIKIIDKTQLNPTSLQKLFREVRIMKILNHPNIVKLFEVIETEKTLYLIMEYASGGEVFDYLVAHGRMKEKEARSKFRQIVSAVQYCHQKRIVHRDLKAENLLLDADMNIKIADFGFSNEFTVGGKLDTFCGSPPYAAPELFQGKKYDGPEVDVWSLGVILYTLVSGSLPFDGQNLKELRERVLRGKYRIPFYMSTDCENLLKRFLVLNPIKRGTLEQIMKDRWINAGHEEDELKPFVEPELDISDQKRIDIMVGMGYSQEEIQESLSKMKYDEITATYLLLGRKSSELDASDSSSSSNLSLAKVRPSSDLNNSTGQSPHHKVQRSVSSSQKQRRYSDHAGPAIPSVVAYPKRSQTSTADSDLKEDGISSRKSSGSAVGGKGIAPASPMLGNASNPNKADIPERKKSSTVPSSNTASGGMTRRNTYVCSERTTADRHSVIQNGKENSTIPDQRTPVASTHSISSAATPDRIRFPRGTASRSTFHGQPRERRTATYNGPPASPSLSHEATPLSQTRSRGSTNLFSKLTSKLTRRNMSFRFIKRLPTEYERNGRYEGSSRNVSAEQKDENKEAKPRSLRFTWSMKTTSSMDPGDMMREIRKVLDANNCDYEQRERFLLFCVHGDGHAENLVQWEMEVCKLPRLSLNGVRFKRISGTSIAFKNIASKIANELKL

Regarding `CCn1c(-c2nonc2N)nc2c(N3CCCC3)nccc21`, the inhibition – broadly, the change of the read-out against control, counted positive when it falls – in assay [1] is -3.88%; in assay [2], -2.38%; in assay [3] it was -0.97%; in assay [4], -0.74%; in [5], -0.33%; in assay [6], 2.68%. The inhibition in assay [7] is 0.57%; in assay [8], -2.44%; in assay [9] it was -2.51%; in assay [10], 0.86%; in assay [11], 0.8%; in assay [12], -6.15%. Besides, the inhibition in assay [13] was 4.26%; in assay [14], -1.28%; in [15] it was -1.63%; in assay [16], -0.94%; in [17] it was -1.73%; in assay [18] it was 0.71%. Moreover, the inhibition in assay [19] turned out to be 2.75%; in [20] it was 1.92%.
Turning to `COc1ccc2cc(-c3c(-c4ccncc4)nc(-c4ccc([S+](C)[O-])cc4)n3C)ccc2c1` (stereo unspecified), the inhibition worked out at 3.37% in assay [1]; 2.81% in assay [2]; 3.06% in assay [3]; 0.45% in assay [4]; 1.25% in [5]; 3.28% in assay [6]. Moreover, the inhibition in assay [7] turned out to be 4.03%; in assay [8], 2.27%; in [9] it was 2.52%; in assay [10], 3.27%; in assay [11], 4.63%; in [12], 0.5%. The inhibition in assay [13] was 5.77%; in [14], 1%; in assay [15], 0.92%; in assay [16], 2.16%; in assay [17], 2.35%; in [18], 3.1%. Also, the inhibition was 3.73% in assay [19] and 2.34% in assay [20].
As to `COc1cc2ncn(-c3cc(OCc4ccccc4Cl)c(C(N)=O)s3)c2cc1OC`, the inhibition in assay [1] was -0.06%; in assay [2], 0.36%; in assay [3], 2.88%; in assay [4] it was 0.78%; in assay [5] it was 0.41%; in assay [6], -4.54%. For the same molecule, the inhibition was -4.25% in assay [7]; -4.95% in assay [8]; -0.53% in assay [9]; -8.75% in assay [10]; -1.31% in [12]; 4.65% in assay [13]. Further, the inhibition in assay [14] was -2.81%; in assay [15], -3.53%; in assay [16], -5.38%; in [17], -2.78%; in assay [18], 2.4%; in [19] it was 9.28%. Besides, the inhibition in assay [20] is 1.85%.
Take `CCc1cccc(NC(=O)Nc2ccc(Oc3ccc4nc(NC(=O)OC)[nH]c4c3)cc2)c1`: the inhibition in [1] was 3.77%; in assay [2], 1.51%; in assay [3], 2.63%; in [4], 0.16%; in assay [5] it was -2.32%; in assay [7], -6.72%. In addition, the inhibition in assay [8] is -4.84%; in [9], -2.63%; in [10] it was -5.09%; in assay [11] it was -5.23%; in assay [12], 6.75%; in assay [13], 1.42%. The inhibition in [14] is -0.49%; in assay [15], -1.61%; in assay [16], -2.74%; in assay [17] it was -3.85%; in assay [18], 1.69%; in assay [19], 0.31%. Also, the inhibition in [20] is 1.5%.
`CS(=O)(=O)CCNCc1ccc(-c2ccc3ncnc(Nc4ccc(OCc5ccccc5)c(Cl)c4)c3c2)o1`: the inhibition is -1.87% in assay [1]; -1.29% in [2]; 1.59% in assay [3]; 0.2% in [4]; 1.37% in [5]; -6.61% in [6]. The inhibition is -6.9% in assay [7]; -6.13% in [8]; -4.43% in [9]; -9.06% in assay [10]; -1.35% in assay [12]; 3.26% in assay [13]. Further, the inhibition in [14] was -3.32%; in assay [15] it was -3.36%; in [16], -5.03%; in [17] it was -4.68%; in assay [18], 0.39%; in assay [19] it was 1.89%. Also, in assay [20], the inhibition was determined as 0.63%.
`NS(=O)(=O)c1cccc(-c2ccc3c(NC(=O)C4CC4)n[nH]c3c2)c1`: the inhibition in assay [1] was -3.57%; in assay [2] it was -2.03%; in assay [3], -1.61%; in assay [4], -0.79%; in assay [5], -1.58%; in assay [6], 3.4%. Also, the inhibition was 2.13% in assay [7]; -2.9% in [8]; -2.43% in assay [9]; 1.4% in assay [10]; 3.03% in assay [11]; 0.34% in assay [12]. In addition, the inhibition in assay [14] is -1.6%; in assay [15] it was -1.12%; in [16], 2.07%; in assay [17], 2.74%; in assay [18], 0.18%; in assay [19], 4.41%. In assay [20], the inhibition is 2.87%.
`Nc1nc(-c2ccccn2)c(-c2ccc3ncccc3n2)s1`: the inhibition is 2.01% in assay [1]; 0.62% in assay [2]; 2.75% in assay [3]; -0.73% in [4]; -1.69% in [5]; 4.2% in assay [6]. For the same molecule, the inhibition in assay [7] amounted to 6.33%; in [8], 2.16%; in [9], 4.44%; in assay [10], 4.05%; in assay [11] it was 3.99%; in assay [12], 0.14%. In addition, the inhibition in assay [13] is -0.77%; in assay [14] it was 2.05%; in assay [15] it was 2.02%; in assay [16], 1.5%; in assay [17], 3.66%; in assay [18], 3.28%. Besides, the inhibition in assay [19] came out at 6.18%; in assay [20], 2.5%.

For the origin of these results see ChEMBL document CHEMBL1961873, “Compounds: GSK PKIS; Assays: Nanosyn kinase panel” (2012).
